Most compounds without a hit are left out; they make up all but 11% or so of the library.
Sm TGR inh: S. mansoni TGR enzyme inhibition | Q962Y6 | purified TGR, DTNB reduction, TNB absorbance 405 nm | Potency, µM (top dose mostly 114 µM), hits mostly inhibitors | 360,000 compounds, 3% hits | AID 485364; further: nearly all actives have a fitted effect of over 60% in size
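Kinetic colorimetric format: TGR-catalysed, NADPH-driven DTNB reduction monitored via TNB absorbance. Enzyme dispensed at 20 nM; compound exposure 15 min at room temperature before reaction start.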
Pf growth 48h: inhibits P. falciparum growth in the first generation, 48 h. P. falciparum luciferase growth in erythrocytes, 48 h. Potency, µM (titrated, usually from 28.7 µM), usual class: inhibitors. 310,000 compounds, 5.9% hits
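A one-generation exposure of luciferase-tagged malaria parasites in RPMI 1640/Albumax erythrocyte culture, 37 C and 5% CO2. Inhibition is inferred from decreased luminescence after adding detection reagent.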
NS1 inh: influenza NS1 inhibition | Potency, µM (doses to about 46.1 µM) | 270,000 compounds, 0.4% hits | AID 2326; calls by dose curve; further: actives are rising curves; nearly all actives have a fitted effect of over 50% in size
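S. cerevisiae expressing influenza A NS1, grown in glucose, washed, then diluted 1:100 into pH 6.0 -URA galactose medium with 23 nl compound. Growth recovery read as OD600; NS1-free strain serves as control.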
AMA1 RON2 block: AMA1-RON2 (P. falciparum) interaction inhibition. AlphaScreen AMA1-biotinylated RON2 peptide binding. Potency, µM (top dose mostly 58.2 µM), actives largely listed as inhibitors. 360,000 compounds, 0.2% hits; further: nearly all actives have a fitted effect of over 45% in size
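AMA1 (3D7) with his tag at 25 nM final met compounds first, then biotinylated RON2 peptide at 25 nM; detection used donor plus acceptor beads, 10 µg/mL apiece, read by AlphaScreen after 30 min at room temperature.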
Pf growth 96h: inhibits malaria parasite growth, 96 h; AID 504834; Potency, µM (top dose mostly 28.7 µM), usual class: inhibitors; P. falciparum luciferase reporter growth, 96 h; 320,000 compounds, 6.9% hits
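Two parasite generations (96 h, 37 C, 5% CO2) of compound exposure in infected erythrocytes (0.05% parasitemia, 2% hematocrit). Luciferase-reporter P. falciparum; decreased luminescence indicates inhibited growth, aimed at apicoplast-acting delayed death.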
A number is an active result; – = inactive; ? = inconclusive; · = no result given; [ ] = another dose, or the depositor's remark. Unless noted, the call rests on the fitted dose curve; in most records, active means well fitted curve in the direction sought with a large enough effect; inconclusive means small, poorly fitted or top-dose-only effect, or another doubt; inactive means no such curve, though single readings can be large; an effect the other way counts as inactive or inconclusive.

SMILES	Sm TGR inh	Pf growth 48h	NS1 inh	AMA1 RON2 block	Pf growth 96h
CCOC(=O)N1CCN(C(=O)c2ccc3c(c2)NC(=O)/C(=C\c2ccc(OC)c(OC)c2)S3)CC1	–	?	–	–	13.1µM
COc1cc(-c2nc(-c3ccccc3)c(-c3ccc(Br)cc3)[nH]2)cc(OC)c1O	–	·	·	·	·
CCOc1ccc(C(=O)CN2CCN(S(=O)(=O)c3ccc(Cl)cc3)CC2)cc1	32µM	–	–	–	–
O=C(NC(=S)NCC1CCCO1)c1ccc(Cl)cc1 (centres undefined)	–	–	–	–[2.32 µM]	–
COc1ccc(OC)c(-c2cc(C(F)(F)F)c3c(n2)sc2c(O)cc(=O)[nH]c23)c1	–	–	–	–	–
Cc1cccc(N2CCN(c3ncnc4c3nc3n4CCCCC3)CC2)c1C	–	·	·	·	·
COC(=O)C1=CN(C2CC2)C=C(C(=O)OC)C1c1ccccc1OC	–	12µM	–	–	–
Cc1cc(N/N=C/c2ccc(O)cc2O)nc(-c2ccccc2O)n1	–	2.6µM	–	–	?
Cn1c(=O)n(C)c2cc([N+](=O)[O-])c(N3CCN(S(=O)(=O)c4ccc(C(C)(C)C)cc4)CC3)cc21	–	9.28µM	–	–	?
CCn1c(SCC(=O)Nc2nccs2)nnc1-c1ccc(C)cc1	–	–	–	–	–
Cc1ccc(-c2csc(NC(=O)CN3CCOCC3)n2)cc1	–	–	–	–	–
COc1ccccc1CN(Cc1ccco1)S(=O)(=O)c1ccc(-n2cnnn2)c(OC)c1	–	13µM	–	–	?
COc1ccc(NC(=O)c2nnn(Cc3nc(-c4cc(Br)ccc4OC)oc3C)c2C)cc1	–	·	·	·	·
Cc1cc2c(cc3c(SCc4ccccc4Cl)nnc(C)n32)o1	–	·	·	·	·
COc1ccc(N(C)C(=O)C2CCCN2S(=O)(=O)c2cccc3nsnc23)c(OC)c1 (centres undefined)	–	–	–	–	–
CCc1cc2c(=O)n(Cc3ccco3)c(SCC(=O)N(C)C3CCS(=O)(=O)C3)nc2s1 (centres undefined)	31.6µM	–	·	–	?
COc1cc(OC)cc(-c2nnc(SCC(=O)N(C(C)C)C(C)C)o2)c1	–	7.4µM	–	–	–
COc1ccc(CNC(=O)CN(C)Cc2ccc(C(C)(C)C)cc2)cc1	–	?	–	–	–
O=C(CN1CCOCC1)Nc1nc(-c2ccc3c(c2)CCN3S(=O)(=O)c2ccccc2)cs1	–	2.1µM	–	–	·
COc1ccc(Cl)cc1NC(=O)CN1CCN(S(=O)(=O)N2CCOCC2)CC1	–	–	–	–	–
Cc1cc(N/N=C/c2ccccc2[N+](=O)[O-])nc(-n2nc(C)cc2C)n1	–	0.93µM	–	–	0.66µM
O=[N+]([O-])c1ccc(O)c2ncccc12	?	13µM	–	–	9.5µM
C#CCOCCOCCOCCNc1nc(N2CCN(C(=O)[C@H](CCC(=O)O)n3cc(CN)nn3)CC2)nc(N2CCN(C(=O)[C@H](CCCCN)n3cc([C@@H](N)CC(N)=O)nn3)CC2)n1	·	·	·	–	·
CN(C(=O)CSc1nc2cc(Cl)ccc2c(=O)n1Cc1ccco1)C1CCS(=O)(=O)C1 (centres undefined)	–	–	·	–	?
CCC(=O)Nc1ccc(-c2nnc(SCc3ccc(C(=O)Nc4nccs4)cc3)n2CC)cc1	–	7.4µM	?	–	–
SMILES	Sm TGR inh	Pf growth 48h	NS1 inh	AMA1 RON2 block	Pf growth 96h
CCN(CC)CCn1c(NC(=O)c2ccc(Cl)cc2)nc2ccccc21	–	·	–	–	3.7µM
O=C1C(Cl)=C(Nc2ccccc2O)C(=O)N1c1ccccc1	22µM	?	–	–	–
O=C(Nc1ccc2nc(-c3ccco3)c(-c3ccco3)nc2c1)NC1CC1	?	–	–	?	–
Cc1ccc2nc(SCc3ccc([N+](=O)[O-])cc3)nc(C)c2c1	–	–	–	–	–
COc1cc2c(cc1OC)-c1c3c(cc4c1[C@@H](C2)N(C)CC4)OCO3	–	?	–	–	?
O=[N+]([O-])c1cc([N+](=O)[O-])c2cccnc2c1Oc1ccccc1O	0.28µM	–	–	?	?
O=c1cc(O)c2sc3nc4c(c(C(F)(F)F)c3c2[nH]1)CCCCC4	–	2.1µM	–	–	–
NC(=O)c1ccsc1NC(=O)c1nc(-c2ccccc2)n(-c2ccccc2)n1	–	7.4µM	?	–	7.4µM
Cc1cc(N=Nc2ccc(Cl)cc2)cc(CN2CCOCC2)c1O	?	4.65µM	–	?	2.33µM
O=C(Nc1ccccc1)C1=C[C@@H](c2ccc(C(F)(F)F)cc2)C[C@@H](OCCCCO)O1	·	·	·	–	·
COc1ccc(OC)c(NC(=O)Cn2c(-c3ccc(Cl)cc3)noc2=O)c1	–	4.1µM	–	–	–
Cc1cc(C)c2nc(SCc3ccc([N+](=O)[O-])cc3)nc(C)c2c1	–	–	–	–	13µM

Bioassay records (PubChem)
